Data on 11 compounds can be found in PubChem BioAssay (NCI).

Structures are written as SMILES. Compounds without any hit were thinned out: in the full panel of roughly 79,000, 15% have a hit. Unmarked numbers belong to inactive results. Calls of active or inactive are those of the source. No stated cut-off is given here; in the data, active means growth inhibition above about 70%; inactive means the rest.

The nature of test [1]: NCI Yeast Anticancer Drug Screen. Data for the rad50 strain (AID 155).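 Further: 0% = growth of vehicle-only cultures of the same strain.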 The conditions noted are these: S. cerevisiae rad50 strain growth inhibition, stronger effect = higher value. In a few lines:
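A DNA repair-deficient yeast mutant serves as the test organism; compound-induced growth inhibition is calculated against vehicle-treated cells.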

A short description of test [2]: NCI Yeast Anticancer Drug Screen. Data for the mec2-1 strain (AID 157). The note with it: S. cerevisiae mec2-1 strain, stronger effect = higher value. In a few lines: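 Yeast mec2-1 mutant treated with compound. Readout: growth inhibition vs vehicle controls.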
Test [3] in a line: NCI Yeast Anticancer Drug Screen. Data for the sgs1 mgt1 strain (AID 161).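 Further: 0% = growth of cultures given vehicle only.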 The conditions noted are these: S. cerevisiae sgs1 mgt1 strain, stronger effect = higher value. In short, it runs like this: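 Read-out: growth inhibition vs vehicle controls. Cells: mutant yeast strain deficient in DNA damage repair.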
A short description of test [4]: NCI Yeast Anticancer Drug Screen. Data for the cln2 rad14 strain (AID 165).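 Further: 0% = growth equal to vehicle treated cultures.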 The note with it: S. cerevisiae cln2 rad14 strain, stronger effect = higher value. In a few lines: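 cln2 rad14 yeast strain; compound exposure; growth inhibition read vs vehicle controls.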
The nature of test [5]: NCI Yeast Anticancer Drug Screen. Data for the bub3 strain (AID 167). The conditions noted are these: S. cerevisiae bub3 mutant strain, stronger effect = higher value. In a few lines: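 Inhibition values come from growth of compound-treated mutant yeast normalised to vehicle-treated controls.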
Test [6] is described as follows: NCI Yeast Anticancer Drug Screen. Data for the mlh1 rad18 strain (AID 175). The note with it: S. cerevisiae mlh1 rad18 strain growth inhibition, stronger effect = higher value. In short, it runs like this:
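Yeast w/ defined DNA-repair lesions; compound exposure; growth vs vehicle controls → % inhibition.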

Setting [7] is: at 5.0 µM (retest, dose inferred, filed as 0.5).
Where [8] appears, read: at 50.0 µM (retest, dose inferred, filed as 5.0).

Regarding `O=C(CCCSCCCC(=O)NNc1ccccc1)NNc1ccccc1`, the growth inhibition is 31% in test [1] (setting [7]); 88% (active) in test [1] (setting [8]); 96.2% (active) in test [1] (at 50.0 µM); 16% in test [2] (setting [7]); 95% (active) in test [2] (setting [8]); 40.7% in test [2] (at 50.0 µM). Also, the growth inhibition in test [3] (setting [7]) was 30%; in test [3] (setting [8]), 94% (active); in test [3] (at 50.0 µM), 87.4% (active); in test [4] (setting [7]), 21%; in test [4] (setting [8]), 92% (active); in test [4] (at 50.0 µM) it was 86.7% (active). Also, the growth inhibition in test [5] (setting [7]) was 45%; in test [5] (setting [8]), 98% (active); in test [5] (at 50.0 µM), 96.5% (active); in test [6] (setting [7]), 54%; in test [6] (setting [8]), 98% (active); in test [6] (at 50.0 µM), 97.8% (active).

In the case of `C=C(CN1CCCC1)C(=O)c1ccc(OC)cc1`, the growth inhibition in test [1] (setting [7]) is -6%; in test [1] (setting [8]) it was 22%; in test [1] (at 50.0 µM), 3.25%; in test [2] (setting [7]), 7%; in test [2] (setting [8]) it was 65%; in test [2] (at 50.0 µM), 73% (active). In addition, the growth inhibition is -8% in test [3] (setting [7]); 55% in test [3] (setting [8]); 44.4% in test [3] (at 50.0 µM); 31% in test [4] (setting [7]); 81% (active) in test [4] (setting [8]); -20.4% in test [4] (at 50.0 µM). Moreover, the growth inhibition in test [6] (setting [7]) is 4%; in test [6] (setting [8]) it was 71% (active); in test [6] (at 50.0 µM), 46.6%.

Regarding `COC(=O)C1c2cc(C)ccc2-c2ccc(C)cc21`, the growth inhibition in test [1] (setting [7]) is 31%; in test [1] (setting [8]) it was 2%; in test [1] (at 50.0 µM) it was 13.6%; in test [2] (setting [7]) it was 3%; in test [2] (setting [8]), -17%; in test [2] (at 50.0 µM) it was 13.3%. Besides, the growth inhibition in test [4] (setting [7]) was -14%; in test [4] (setting [8]), 8%; in test [4] (at 50.0 µM), 30.2%; in test [5] (setting [7]), -10%; in test [5] (setting [8]) it was 18%; in test [5] (at 50.0 µM) it was 6.75%. Besides, the growth inhibition is 4% in test [6] (setting [7]), 26% in test [6] (setting [8]) and 49.5% in test [6] (at 50.0 µM).

As for `CC(C)(C)c1ccc(O)c(O)c1`, the growth inhibition is 2% in test [1] (setting [7]); 56% in test [1] (setting [8]); 63.4% in test [1] (at 50.0 µM); 10% in test [2] (setting [7]); 51% in test [2] (setting [8]); 61.6% in test [2] (at 50.0 µM). The growth inhibition in test [4] (setting [7]) is -1%; in test [4] (setting [8]), 16%; in test [4] (at 50.0 µM) it was -8.95%; in test [5] (setting [7]), -3%; in test [5] (setting [8]), 23%; in test [5] (at 50.0 µM), 37.6%. In addition, the growth inhibition in test [6] (setting [7]) was 10%; in test [6] (setting [8]), 75% (active); in test [6] (at 50.0 µM), 81.2% (active).

With `Oc1cccc(/C=C/c2ccncc2)c1`, the growth inhibition was 0% in test [1] (setting [7]); 28% in test [1] (setting [8]); 75.1% (active) in test [1] (at 50.0 µM); -4% in test [2] (setting [7]); 13% in test [2] (setting [8]); 37.6% in test [2] (at 50.0 µM). Moreover, the growth inhibition in test [3] (setting [7]) is -3%; in test [3] (setting [8]) it was 25%; in test [3] (at 50.0 µM), 65.5%; in test [4] (setting [7]), -6%; in test [4] (setting [8]), 15%; in test [4] (at 50.0 µM) it was 25.9%. In addition, the growth inhibition in test [5] (setting [7]) is -6%; in test [5] (setting [8]), 22%; in test [5] (at 50.0 µM) it was 63.8%; in test [6] (setting [7]), -1%; in test [6] (setting [8]), 12%; in test [6] (at 50.0 µM), 65.5%.

Regarding `O[C@H]1c2cccn2-c2ccccc2S[C@H]1c1ccccc1`, the growth inhibition in test [1] (setting [7]) was 12%; in test [1] (setting [8]), 99% (active); in test [1] (at 50.0 µM), 98.8% (active); in test [2] (setting [7]), -6%; in test [2] (setting [8]) it was 99% (active); in test [2] (at 50.0 µM) it was 98.8% (active). Moreover, the growth inhibition is 3% in test [3] (setting [7]); 97% (active) in test [3] (setting [8]); 98.8% (active) in test [3] (at 50.0 µM); 6% in test [4] (setting [7]); 99% (active) in test [4] (setting [8]); 98.8% (active) in test [4] (at 50.0 µM). The figures for the growth inhibition in test [6] (setting [7]), in test [6] (setting [8]) and in test [6] (at 50.0 µM) were -4%, 99% (active) and 99% (active), respectively.

As to `CCCCCCCN(CCCCCCC)CC(=O)NC(=O)c1ccccc1`, the growth inhibition was 29% in test [1] (setting [7]); 99% (active) in test [1] (setting [8]); 99.4% (active) in test [1] (at 50.0 µM); 21% in test [2] (setting [7]); 98% (active) in test [2] (setting [8]); 97.2% (active) in test [2] (at 50.0 µM). Also, the growth inhibition in test [3] (setting [7]) is 23%; in test [3] (setting [8]) it was 99% (active); in test [3] (at 50.0 µM) it was 99.5% (active); in test [4] (setting [7]) it was 33%; in test [4] (setting [8]), 99% (active); in test [4] (at 50.0 µM) it was 96.8% (active). For the same compound, the growth inhibition is 43% in test [5] (setting [7]); 99% (active) in test [5] (setting [8]); 99.3% (active) in test [5] (at 50.0 µM); 26% in test [6] (setting [7]); 99% (active) in test [6] (setting [8]); 99.3% (active) in test [6] (at 50.0 µM).

Regarding `CCCCCCCCCCOC(=O)c1ccccn1`, the growth inhibition in test [1] (setting [7]) is -6%; in test [1] (setting [8]), 93% (active); in test [1] (at 50.0 µM) it was 34.1%; in test [2] (setting [7]), -3%; in test [2] (setting [8]), 94% (active); in test [2] (at 50.0 µM), 42.7%. The growth inhibition was -3% in test [4] (setting [7]); 75% (active) in test [4] (setting [8]); 17.2% in test [4] (at 50.0 µM); 0% in test [5] (setting [7]); 80% (active) in test [5] (setting [8]); 43.2% in test [5] (at 50.0 µM). The growth inhibition in test [6] (setting [7]) is -2%; in test [6] (setting [8]), 83% (active); in test [6] (at 50.0 µM), 62.5%.

On to `CC(NC(=O)OCc1ccccc1)C(=O)NC(C(=O)O)C(C)C` (configuration not stated), for which the growth inhibition was 29% in test [1] (setting [7]); 66% in test [1] (setting [8]); 63.1% in test [1] (at 50.0 µM); 22% in test [2] (setting [7]); 46% in test [2] (setting [8]); 38% in test [2] (at 50.0 µM). For the same compound, the growth inhibition in test [3] (setting [7]) was 27%; in test [3] (setting [8]), 65%; in test [3] (at 50.0 µM) it was 60.6%; in test [4] (setting [7]), 37%; in test [4] (setting [8]) it was 48%; in test [4] (at 50.0 µM), 59.6%. The growth inhibition in test [6] (setting [7]) was 14%; in test [6] (setting [8]), 86% (active); in test [6] (at 50.0 µM), 74% (active).

On to `CCCN(Cc1ccccc1)S(=O)(=O)c1ccc(C)cc1`, for which the growth inhibition in test [1] (setting [7]) is -4%; in test [1] (setting [8]), 95% (active); in test [1] (at 50.0 µM), -14.1%; in test [2] (setting [7]), -4%; in test [2] (setting [8]), 97% (active); in test [2] (at 50.0 µM), -3.65%. Also, the growth inhibition is -5% in test [3] (setting [7]); 95% (active) in test [3] (setting [8]); 16% in test [3] (at 50.0 µM); -6% in test [4] (setting [7]); 93% (active) in test [4] (setting [8]); -19.5% in test [4] (at 50.0 µM). Further, the growth inhibition in test [6] (setting [7]) was -5%; in test [6] (setting [8]), 96% (active); in test [6] (at 50.0 µM), -7.75%.

In the case of `COC(=O)c1ccc(Cl)c(Cl)c1`, the growth inhibition is 1% in test [1] (setting [7]); 20% in test [1] (setting [8]); 8.2% in test [1] (at 50.0 µM); -2% in test [2] (setting [7]); 2% in test [2] (setting [8]); 6.75% in test [2] (at 50.0 µM). The growth inhibition is 2% in test [3] (setting [7]); 11% in test [3] (setting [8]); 11.8% in test [3] (at 50.0 µM); 1% in test [4] (setting [7]); 0% in test [4] (setting [8]); 75.3% (active) in test [4] (at 50.0 µM). Also, the growth inhibition was 12% in test [5] (setting [7]); 13% in test [5] (setting [8]); 22% in test [5] (at 50.0 µM); 1% in test [6] (setting [7]); 17% in test [6] (setting [8]); -0.65% in test [6] (at 50.0 µM).
